Consider 37 molecules from article PMC5540273 (PLoS ONE, 2017).

Structures are written as SMILES.
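Also: KINOMEscan kinase panel screen.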

One experiment relates to AKT1. As to conditions: concentration: 1 μM, replicates: in singlicate; n = 1.
Turning to `CCCCc1nn2ncccc2c1-c1ccnc(NC2CC2)n1` [GW684374], the “%Inh” value was found to be 0%.
The same measure, in the same setting: under `COC(=O)C(NC(=O)NC1CCN(c2ccnc(Nc3ccc(F)cc3)n2)C1)c1ccccc1` (centres unmarked) [GSK1379712] stands 0%; under `O=c1cc(N2CCOCC2)nc2n(Cc3ccccc3F)ccn12` [GSK2297428], 0%; under `COc1cc2ncnc(Nc3cccc(Br)c3)c2cc1OC.Cl` [GI230329], 0%.
Same read-out and setting: under `CS(=O)(=O)Cc1ccc(Nc2nccc(-c3c(-c4cccc(NC(=O)C5CCCCC5)c4)nn4ncccc34)n2)cc1` [GSK350559] stands 23%; under `Cc1cnc(N)c(/C=C/c2cncc(C(=O)NCCc3ccc(Cl)cc3Cl)c2)c1.Cl` [GSK190937], 0%; under `CS(=O)(=O)CCNCc1nc(-c2ccc3ncnc(Nc4ccc5c(cnn5Cc5ccccc5)c4)c3c2)cs1.Cl.Cl` [GW569716], 0%.
Still for that read-out and setting: under `CC[C@@H]1CO[C@H](C(=O)Nc2ccccc2)CN1c1cc(-c2ccc3c(N)n[nH]c3c2)nc(NC)n1` [GSK2376236] stands 0%.
With `CC(=O)c1c(C)c2cnc(Nc3ccc(N4CCNCC4)cn3)nc2n(C2CCCC2)c1=O`, the “%Inh” value worked out at 0%.
Same read-out and setting: under `COc1ccc(-c2coc3ccc(-c4nnc(C)o4)cc23)cc1` stands 8%; under `Cc1c(Cn2c(C)c(C)n3c(=O)cc(N4CCOCC4)nc23)cccc1C(F)(F)F` [GSK2328680], 0%.
On the same count and under the same terms, under `CNc1cc(-c2ccc3c(N)n[nH]c3c2)nc(N)n1` [GSK2224810] stands 0%.
The same measure, in the same setting: as for `Cc1ccc(NC(=O)c2ccc(Cl)cc2)cc1-c1ccc(C(=O)Nc2ccncc2)cc1` [GSK1398467], the figure is 0%; as for `CCn1c(-c2ccccc2)nc2cnccc21` [SB-733416], 0%.
Consider `CN1c2ccc(-c3ccc(C(N)=O)cc3)cc2-c2[nH]ncc2S1(=O)=O`, for which the “%Inh” value was 3%.
Still for that read-out and setting: under `CS(=O)(=O)CCNCc1nc(-c2ccc3ncnc(Nc4ccc(OCc5ccccc5)c(Cl)c4)c3c2)cs1.Cl` [GW582764] stands 0%; under `COC(=O)c1cccc(NC(=O)NC2CCN(c3ccnc(Nc4ccc(OC)cc4)n3)C2)c1` (centres unmarked) [GSK1379746], 0%; under `NS(=O)(=O)c1cccc(N/C=C2\C(=O)Nc3ccc(S(=O)(=O)Cc4c(Cl)cccc4Cl)cc32)c1` [GSK398099], 0%.
Still for that read-out and setting: under `CC(=O)c1cccc(NC(=O)NC2CCN(c3ccnc(Nc4ccc(F)cc4)n3)C2)c1` (centres unmarked) [GSK1379710] stands 0%; under `O=C1NC(=O)C(c2ccc(Cl)cc2)=C1Nc1cccc(Cl)c1` [SB-317651], 0%.
Still for that read-out and setting: under `Cc1ccc(-c2nc(Nc3ccncc3)c3ccccc3n2)s1` [GSK189015] stands 55%; under `Cn1cnc2c(N)ncnc21` [SKF-97623], 0%; under `CNc1nc(-c2ccc3c(N)n[nH]c3c2)cc(N2C[C@@H](C(=O)NC3CCCCC3)OC[C@H]2C)n1` [GSK2375584], 0%.
With `O=C(Nc1n[nH]c2nc(-c3ccco3)c(Br)cc12)C1CCN(Cc2ccccc2)C1.O=C(O)[C@H](O)[C@@H](O)C(=O)O` (centres unmarked) [SB-742034], the “%Inh” value is recorded as 0%.
Take `COc1ccc(Nc2nccc(NCCNC(=O)Nc3cc(C)ccc3C)n2)cc1` [GSK1379899]: the “%Inh” value was 0%.
Regarding `CC(C)c1cc(-c2ccc3c(N)n[nH]c3c2)nc(N)n1` [GSK2250882], the “%Inh” value turned out to be 0%.
`O=C(Nc1n[nH]c2nc(-c3cccs3)c(Br)cc12)C1CCCC1` [SB-743341]: the “%Inh” value is 0%.
Still for that read-out and setting: under `O=C1NC(=O)C(c2ccc(Cl)cc2)=C1Nc1ccc(O)cc1` [SB-340867] stands 1%.
Same read-out and setting: as for `COc1ccc(Nc2nccc(N3CCC(NC(=O)C(C)c4ccc(Cl)cc4)CC3)n2)cc1` (centres unmarked) [GSK1379812], the figure is 0%; as for `CC(C)c1ccc(O)cc1Nc1ccnc2ccc(C(F)(F)F)cc12` [GW482059], 0%; as for `CCn1c(-c2c(N)noc2C)nc2cnccc21` [SB-737856], 0%.
The same measure, in the same setting: under `COc1ccc(Nc2nccc(N3CCC(NC(=O)C(C)c4ccc(Cl)cc4)C3)n2)cc1` (centres unmarked) [GSK1379735] stands 0%.
Consider `O=c1cc(N2CCOCC2)nc2n(Cc3cccc(Cl)c3Cl)c3ccccc3n12` [GSK2299009], for which the “%Inh” value amounted to 0%.
For the molecule `CC(=O)c1c(C)c2cnc(Nc3ccn(C)n3)nc2n(C2CCCC2)c1=O`, the “%Inh” value is given as 3%.
Still for that read-out and setting: as for `Cc1nccc(-c2c(-c3ccc(F)cc3)ncn2CCCN2CCOCC2)n1.Cl` [SB-282975], the figure is 28%.
On the same count and under the same terms, as for `COc1ccc(CSc2nnc(-c3ccc4c(c3)CCO4)o2)cc1`, the figure is 0%.
`Cc1ccc(NC(=O)Nc2ccc(Cl)cc2)cc1-c1ccc(C(=O)Nc2ccncc2)cc1` [GSK1398472]: the “%Inh” value came to 0%.

The test system of the next experiment is AKT2. As to conditions: concentration: 1 μM, replicates: in singlicate; n = 1.
Regarding `CCCCc1nn2ncccc2c1-c1ccnc(NC2CC2)n1` [GW684374], the “%Inh” value is 0%.
Still for that read-out and setting: as for `COC(=O)C(NC(=O)NC1CCN(c2ccnc(Nc3ccc(F)cc3)n2)C1)c1ccccc1` (centres unmarked) [GSK1379712], the figure is 0%.
The same measure, in the same setting: as for `O=c1cc(N2CCOCC2)nc2n(Cc3ccccc3F)ccn12` [GSK2297428], the figure is 0%; as for `COc1cc2ncnc(Nc3cccc(Br)c3)c2cc1OC.Cl` [GI230329], 0%.
The same measure, in the same setting: under `CS(=O)(=O)Cc1ccc(Nc2nccc(-c3c(-c4cccc(NC(=O)C5CCCCC5)c4)nn4ncccc34)n2)cc1` [GSK350559] stands 4%.
With `Cc1cnc(N)c(/C=C/c2cncc(C(=O)NCCc3ccc(Cl)cc3Cl)c2)c1.Cl` [GSK190937], the “%Inh” value stood at 0%.
On the same count and under the same terms, under `CS(=O)(=O)CCNCc1nc(-c2ccc3ncnc(Nc4ccc5c(cnn5Cc5ccccc5)c4)c3c2)cs1.Cl.Cl` [GW569716] stands 2%.
Turning to `CC[C@@H]1CO[C@H](C(=O)Nc2ccccc2)CN1c1cc(-c2ccc3c(N)n[nH]c3c2)nc(NC)n1` [GSK2376236], the “%Inh” value came out at 15%.
As to `CC(=O)c1c(C)c2cnc(Nc3ccc(N4CCNCC4)cn3)nc2n(C2CCCC2)c1=O`, the “%Inh” value is recorded as 0%.
Turning to `COc1ccc(-c2coc3ccc(-c4nnc(C)o4)cc23)cc1`, the “%Inh” value was found to be 0%.
On to `Cc1c(Cn2c(C)c(C)n3c(=O)cc(N4CCOCC4)nc23)cccc1C(F)(F)F` [GSK2328680], for which the “%Inh” value is listed as 0%.
With `CNc1cc(-c2ccc3c(N)n[nH]c3c2)nc(N)n1` [GSK2224810], the “%Inh” value turned out to be 0%.
The same measure, in the same setting: under `Cc1ccc(NC(=O)c2ccc(Cl)cc2)cc1-c1ccc(C(=O)Nc2ccncc2)cc1` [GSK1398467] stands 19%; under `CCn1c(-c2ccccc2)nc2cnccc21` [SB-733416], 14%; under `CN1c2ccc(-c3ccc(C(N)=O)cc3)cc2-c2[nH]ncc2S1(=O)=O`, 0%.
`CS(=O)(=O)CCNCc1nc(-c2ccc3ncnc(Nc4ccc(OCc5ccccc5)c(Cl)c4)c3c2)cs1.Cl` [GW582764]: the “%Inh” value came to 31%.
For `COC(=O)c1cccc(NC(=O)NC2CCN(c3ccnc(Nc4ccc(OC)cc4)n3)C2)c1` (centres unmarked) [GSK1379746], the “%Inh” value was 11%.
Same read-out and setting: under `NS(=O)(=O)c1cccc(N/C=C2\C(=O)Nc3ccc(S(=O)(=O)Cc4c(Cl)cccc4Cl)cc32)c1` [GSK398099] stands 25%; under `CC(=O)c1cccc(NC(=O)NC2CCN(c3ccnc(Nc4ccc(F)cc4)n3)C2)c1` (centres unmarked) [GSK1379710], 2%; under `O=C1NC(=O)C(c2ccc(Cl)cc2)=C1Nc1cccc(Cl)c1` [SB-317651], 5%.
Regarding `Cc1ccc(-c2nc(Nc3ccncc3)c3ccccc3n2)s1` [GSK189015], the “%Inh” value is 19%.
Consider `Cn1cnc2c(N)ncnc21` [SKF-97623], for which the “%Inh” value amounted to 0%.
Still for that read-out and setting: under `CNc1nc(-c2ccc3c(N)n[nH]c3c2)cc(N2C[C@@H](C(=O)NC3CCCCC3)OC[C@H]2C)n1` [GSK2375584] stands 22%; under `O=C(Nc1n[nH]c2nc(-c3ccco3)c(Br)cc12)C1CCN(Cc2ccccc2)C1.O=C(O)[C@H](O)[C@@H](O)C(=O)O` (centres unmarked) [SB-742034], 3%.
The same measure, in the same setting: as for `COc1ccc(Nc2nccc(NCCNC(=O)Nc3cc(C)ccc3C)n2)cc1` [GSK1379899], the figure is 0%.
`CC(C)c1cc(-c2ccc3c(N)n[nH]c3c2)nc(N)n1` [GSK2250882]: the “%Inh” value was 17%.
Same read-out and setting: as for `O=C(Nc1n[nH]c2nc(-c3cccs3)c(Br)cc12)C1CCCC1` [SB-743341], the figure is 40%; as for `O=C1NC(=O)C(c2ccc(Cl)cc2)=C1Nc1ccc(O)cc1` [SB-340867], 0%; as for `COc1ccc(Nc2nccc(N3CCC(NC(=O)C(C)c4ccc(Cl)cc4)CC3)n2)cc1` (centres unmarked) [GSK1379812], 0%.
Still for that read-out and setting: under `CC(C)c1ccc(O)cc1Nc1ccnc2ccc(C(F)(F)F)cc12` [GW482059] stands 0%; under `CCn1c(-c2c(N)noc2C)nc2cnccc21` [SB-737856], 18%.
Same read-out and setting: under `COc1ccc(Nc2nccc(N3CCC(NC(=O)C(C)c4ccc(Cl)cc4)C3)n2)cc1` (centres unmarked) [GSK1379735] stands 9%.
Regarding `O=c1cc(N2CCOCC2)nc2n(Cc3cccc(Cl)c3Cl)c3ccccc3n12` [GSK2299009], the “%Inh” value was 21%.
On the same count and under the same terms, under `CC(=O)c1c(C)c2cnc(Nc3ccn(C)n3)nc2n(C2CCCC2)c1=O` stands 23%; under `Cc1nccc(-c2c(-c3ccc(F)cc3)ncn2CCCN2CCOCC2)n1.Cl` [SB-282975], 0%.
On the same count and under the same terms, as for `COc1ccc(CSc2nnc(-c3ccc4c(c3)CCO4)o2)cc1`, the figure is 0%.
Take `Cc1ccc(NC(=O)Nc2ccc(Cl)cc2)cc1-c1ccc(C(=O)Nc2ccncc2)cc1` [GSK1398472]: the “%Inh” value is given as 0%.
